According to PMC7862700, “An all-to-all approach to the identification of sequence-specific readers for epigenetic DNA modifications on cytosine”:

Tests used:
Assay in all cases: DAPPL (digital affinity profiling via proximity ligation, sequencing); 10 mM Tris-HCl pH 7.5, 50 mM NaCl, 1 mM DTT, 4% glycerol, room temperature, 30 min; GST-TFs on glutathione beads, 16-mer random dsDNA library, 0.1% formaldehyde crosslink after washing; high values mean tight binding
FLI1 = biological target: T1, FLI1 (Homo sapiens, UniProt Q01543 1-452); settings: protein: recombinant; tags: N-terminal GST; dsDNA, one strand shown
T1 sequence: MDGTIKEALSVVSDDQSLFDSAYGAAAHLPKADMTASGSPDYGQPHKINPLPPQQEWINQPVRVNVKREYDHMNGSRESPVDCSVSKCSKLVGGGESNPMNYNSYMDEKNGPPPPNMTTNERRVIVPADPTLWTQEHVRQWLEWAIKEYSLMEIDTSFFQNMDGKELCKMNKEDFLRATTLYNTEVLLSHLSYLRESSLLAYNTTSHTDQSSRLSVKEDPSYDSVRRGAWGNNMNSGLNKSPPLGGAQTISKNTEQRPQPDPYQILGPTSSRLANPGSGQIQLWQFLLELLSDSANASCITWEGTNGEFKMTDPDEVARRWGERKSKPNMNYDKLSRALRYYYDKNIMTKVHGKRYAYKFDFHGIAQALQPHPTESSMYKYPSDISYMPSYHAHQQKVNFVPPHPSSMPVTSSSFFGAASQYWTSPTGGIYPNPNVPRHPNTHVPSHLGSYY
How it was run: (§1)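 Binding signal is each hexamer's read frequency for a factor divided by its frequency in the tag-only sample. The factors were GST-fused human transcription factors from yeast, captured on glutathione beads, DNA-barcoded and pooled with that sample. Pools were incubated with 200 nmole of a random double-stranded 16-mer DNA library in Tris/NaCl/DTT/glycerol buffer at room temperature for 30 min, then washed, crosslinked with 0.1% formaldehyde, proximity-ligated with BsaI/T4 ligase (1 h, 37 °C), PCR-amplified and sequenced on an Illumina NextSeq500.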

ELK1 = biological target: T2, ELK1 (Homo sapiens, UniProt P19419 1-428); settings: protein: recombinant; tags: N-terminal GST; dsDNA, one strand shown
T2 sequence: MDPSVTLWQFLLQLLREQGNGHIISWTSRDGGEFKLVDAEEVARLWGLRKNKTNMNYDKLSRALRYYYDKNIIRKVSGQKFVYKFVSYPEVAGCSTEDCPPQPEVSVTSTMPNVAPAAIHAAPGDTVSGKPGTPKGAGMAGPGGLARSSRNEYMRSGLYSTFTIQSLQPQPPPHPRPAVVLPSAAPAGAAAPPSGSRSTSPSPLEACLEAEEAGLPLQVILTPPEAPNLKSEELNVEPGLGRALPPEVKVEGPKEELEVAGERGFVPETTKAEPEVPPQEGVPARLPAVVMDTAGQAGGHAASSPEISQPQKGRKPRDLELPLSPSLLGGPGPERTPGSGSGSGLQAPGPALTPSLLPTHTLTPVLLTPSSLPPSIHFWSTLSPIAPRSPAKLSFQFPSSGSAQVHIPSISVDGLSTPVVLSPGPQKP
How it was run: as §1

GABPA = biological target: T3, GABPA (Homo sapiens, UniProt Q06546 1-454); settings: protein: recombinant; tags: N-terminal GST; dsDNA, one strand shown
T3 sequence: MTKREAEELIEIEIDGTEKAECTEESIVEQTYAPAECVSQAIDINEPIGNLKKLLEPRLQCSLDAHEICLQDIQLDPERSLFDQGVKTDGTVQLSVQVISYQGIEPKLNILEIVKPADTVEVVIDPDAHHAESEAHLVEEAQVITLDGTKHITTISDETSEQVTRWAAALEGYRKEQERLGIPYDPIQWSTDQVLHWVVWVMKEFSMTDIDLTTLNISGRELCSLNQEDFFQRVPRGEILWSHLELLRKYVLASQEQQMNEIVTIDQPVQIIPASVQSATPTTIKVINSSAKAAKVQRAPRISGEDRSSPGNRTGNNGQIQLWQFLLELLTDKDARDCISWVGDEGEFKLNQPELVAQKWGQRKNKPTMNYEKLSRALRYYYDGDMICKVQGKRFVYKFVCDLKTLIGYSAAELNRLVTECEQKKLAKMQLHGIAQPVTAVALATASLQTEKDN
How it was run: as §1

ERG = biological target: T4, ERG (Homo sapiens, UniProt P11308 1-479); settings: protein: recombinant; tags: N-terminal GST; dsDNA, one strand shown
T4 sequence: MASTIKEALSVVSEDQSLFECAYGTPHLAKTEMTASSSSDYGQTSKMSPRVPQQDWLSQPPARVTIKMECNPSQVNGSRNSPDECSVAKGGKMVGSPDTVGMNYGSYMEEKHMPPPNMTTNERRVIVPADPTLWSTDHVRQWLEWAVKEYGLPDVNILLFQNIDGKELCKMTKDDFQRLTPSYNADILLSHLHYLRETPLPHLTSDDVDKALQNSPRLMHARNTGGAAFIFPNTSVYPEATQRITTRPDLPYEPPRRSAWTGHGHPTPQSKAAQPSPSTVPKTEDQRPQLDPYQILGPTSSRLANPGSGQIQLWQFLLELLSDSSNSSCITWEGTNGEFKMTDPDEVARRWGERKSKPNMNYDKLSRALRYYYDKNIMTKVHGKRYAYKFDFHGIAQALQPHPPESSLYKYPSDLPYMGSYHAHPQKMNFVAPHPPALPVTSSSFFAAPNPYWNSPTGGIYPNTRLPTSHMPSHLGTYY
How it was run: as §1

ELF1 = ELF1 (Homo sapiens, UniProt P32519 1-619); settings: protein: recombinant; tags: N-terminal GST; dsDNA, one strand shown
How it was run: as §1

EHF = biological target: T5, EHF (Homo sapiens, UniProt Q9NZC4 1-300); settings: protein: recombinant; tags: N-terminal GST; dsDNA, one strand shown
T5 sequence: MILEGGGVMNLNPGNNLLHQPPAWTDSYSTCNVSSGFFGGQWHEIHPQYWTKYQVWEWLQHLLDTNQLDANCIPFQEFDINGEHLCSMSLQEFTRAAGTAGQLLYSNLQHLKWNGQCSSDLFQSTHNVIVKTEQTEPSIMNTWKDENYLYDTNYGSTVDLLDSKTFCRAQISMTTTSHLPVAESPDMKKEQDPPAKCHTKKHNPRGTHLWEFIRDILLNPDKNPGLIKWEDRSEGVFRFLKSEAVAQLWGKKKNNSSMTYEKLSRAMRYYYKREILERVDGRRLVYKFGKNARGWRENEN
How it was run: as §1

SPI1 = SPI1 (Homo sapiens, UniProt P17947 1-270); settings: protein: recombinant; tags: N-terminal GST; dsDNA, one strand shown
How it was run: as §1

SPIB = SPIB (Homo sapiens, UniProt Q01892 1-262); settings: protein: recombinant; tags: N-terminal GST; dsDNA, one strand shown
How it was run: as §1

ELK3 = biological target: T6, ELK3 (Homo sapiens, UniProt P41970 1-407); settings: protein: recombinant; tags: N-terminal GST; dsDNA, one strand shown
T6 sequence: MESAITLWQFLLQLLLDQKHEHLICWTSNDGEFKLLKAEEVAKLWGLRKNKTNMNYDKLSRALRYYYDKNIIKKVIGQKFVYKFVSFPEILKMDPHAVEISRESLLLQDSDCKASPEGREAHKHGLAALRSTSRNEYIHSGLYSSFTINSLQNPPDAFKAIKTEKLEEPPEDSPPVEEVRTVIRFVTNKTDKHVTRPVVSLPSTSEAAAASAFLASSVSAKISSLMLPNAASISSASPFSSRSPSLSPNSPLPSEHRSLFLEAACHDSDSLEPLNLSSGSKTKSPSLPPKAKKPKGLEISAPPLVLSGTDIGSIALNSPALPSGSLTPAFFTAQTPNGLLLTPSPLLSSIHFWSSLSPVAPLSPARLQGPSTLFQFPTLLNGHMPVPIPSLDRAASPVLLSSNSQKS
How it was run: as §1

FEV = biological target: T7, FEV (Homo sapiens, UniProt Q99581 1-238); settings: protein: recombinant; tags: N-terminal GST; dsDNA, one strand shown
T7 sequence: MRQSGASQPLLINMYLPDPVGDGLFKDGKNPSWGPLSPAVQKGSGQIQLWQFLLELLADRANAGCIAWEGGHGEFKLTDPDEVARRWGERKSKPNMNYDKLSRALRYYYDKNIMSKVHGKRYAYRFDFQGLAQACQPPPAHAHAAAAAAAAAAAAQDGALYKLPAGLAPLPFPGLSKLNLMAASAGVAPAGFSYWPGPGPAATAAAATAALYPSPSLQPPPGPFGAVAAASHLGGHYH
How it was run: as §1

ETV5 = ETV5 (Homo sapiens, UniProt P41161 1-510); settings: protein: recombinant; tags: N-terminal GST; dsDNA, one strand shown
How it was run: as §1

HSF1 = HSF1 (Homo sapiens, UniProt Q00613 1-529); settings: protein: recombinant; tags: N-terminal GST; chain copies: 3; dsDNA, one strand shown
How it was run: as §1

SPIC = biological target: T8, SPIC (Homo sapiens, UniProt Q8N5J4 1-248); settings: protein: recombinant; tags: N-terminal GST; dsDNA, one strand shown
T8 sequence: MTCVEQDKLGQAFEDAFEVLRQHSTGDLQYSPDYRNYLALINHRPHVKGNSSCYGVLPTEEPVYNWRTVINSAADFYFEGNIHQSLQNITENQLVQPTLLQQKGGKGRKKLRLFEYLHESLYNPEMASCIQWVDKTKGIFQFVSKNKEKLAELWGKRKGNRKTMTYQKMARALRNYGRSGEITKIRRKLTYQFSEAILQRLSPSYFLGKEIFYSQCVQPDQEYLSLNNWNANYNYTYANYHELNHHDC
How it was run: as §1

ELF4 = ELF4 (Homo sapiens, UniProt Q99607 1-663); settings: protein: recombinant; tags: N-terminal GST; dsDNA, one strand shown
How it was run: as §1

ELK4 = biological target: T9, ELK4 (Homo sapiens, UniProt P28324-2 1-405); settings: protein: recombinant; tags: N-terminal GST; dsDNA, one strand shown
T9 sequence: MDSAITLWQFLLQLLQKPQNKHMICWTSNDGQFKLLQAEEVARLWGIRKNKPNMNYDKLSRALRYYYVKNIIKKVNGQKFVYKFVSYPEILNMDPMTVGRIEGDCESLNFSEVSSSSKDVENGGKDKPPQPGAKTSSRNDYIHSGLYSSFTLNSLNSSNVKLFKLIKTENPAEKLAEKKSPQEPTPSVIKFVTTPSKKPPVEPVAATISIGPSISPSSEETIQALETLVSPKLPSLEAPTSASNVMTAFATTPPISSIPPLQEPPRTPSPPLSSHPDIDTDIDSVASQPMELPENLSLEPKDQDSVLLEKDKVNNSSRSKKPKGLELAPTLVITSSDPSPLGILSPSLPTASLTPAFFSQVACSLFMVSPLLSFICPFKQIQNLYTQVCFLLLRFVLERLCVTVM
How it was run: as §1

ETV2 = biological target: T10, ETV2 (Homo sapiens, UniProt O00321 1-342); settings: protein: recombinant; tags: N-terminal GST; dsDNA, one strand shown
T10 sequence: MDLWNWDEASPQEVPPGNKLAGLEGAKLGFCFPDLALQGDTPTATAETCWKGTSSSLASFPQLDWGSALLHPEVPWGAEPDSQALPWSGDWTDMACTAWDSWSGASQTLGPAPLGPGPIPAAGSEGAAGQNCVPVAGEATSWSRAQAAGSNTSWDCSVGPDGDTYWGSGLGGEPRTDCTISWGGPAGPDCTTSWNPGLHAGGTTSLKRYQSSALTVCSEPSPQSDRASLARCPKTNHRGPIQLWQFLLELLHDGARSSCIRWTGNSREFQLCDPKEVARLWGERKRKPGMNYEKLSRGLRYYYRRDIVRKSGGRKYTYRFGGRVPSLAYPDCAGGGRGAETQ
How it was run: as §1

ELF3 = biological target: T11, ELF3 (Homo sapiens, UniProt P78545 1-371); settings: protein: recombinant; tags: N-terminal GST; dsDNA, one strand shown
T11 sequence: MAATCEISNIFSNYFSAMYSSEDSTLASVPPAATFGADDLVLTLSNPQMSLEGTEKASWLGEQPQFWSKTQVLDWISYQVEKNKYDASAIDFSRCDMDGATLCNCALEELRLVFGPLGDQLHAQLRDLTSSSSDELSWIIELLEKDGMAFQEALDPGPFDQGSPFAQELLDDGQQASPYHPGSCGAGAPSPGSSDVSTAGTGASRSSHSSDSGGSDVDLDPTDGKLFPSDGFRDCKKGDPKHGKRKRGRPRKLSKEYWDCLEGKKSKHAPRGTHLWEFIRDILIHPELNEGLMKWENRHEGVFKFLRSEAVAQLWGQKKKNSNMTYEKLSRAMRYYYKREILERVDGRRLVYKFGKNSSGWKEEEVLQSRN
How it was run: as §1

CRX = CRX (Homo sapiens, UniProt O43186 1-299); settings: protein: recombinant; tags: N-terminal GST; dsDNA, one strand shown
How it was run: as §1

ETV1 = ETV1 (Homo sapiens, UniProt P50549 1-477); settings: protein: recombinant; tags: N-terminal GST; dsDNA, one strand shown
How it was run: as §1

Chain of SPIB (Q01892 whole entry): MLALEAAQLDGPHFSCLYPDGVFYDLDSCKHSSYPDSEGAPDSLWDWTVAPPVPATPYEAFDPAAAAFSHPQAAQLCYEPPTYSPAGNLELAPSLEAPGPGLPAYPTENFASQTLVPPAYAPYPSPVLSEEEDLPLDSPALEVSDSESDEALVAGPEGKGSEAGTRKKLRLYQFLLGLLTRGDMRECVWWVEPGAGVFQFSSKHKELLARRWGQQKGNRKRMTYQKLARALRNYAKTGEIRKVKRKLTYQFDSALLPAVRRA
Chain of ELF1 (P32519 whole entry): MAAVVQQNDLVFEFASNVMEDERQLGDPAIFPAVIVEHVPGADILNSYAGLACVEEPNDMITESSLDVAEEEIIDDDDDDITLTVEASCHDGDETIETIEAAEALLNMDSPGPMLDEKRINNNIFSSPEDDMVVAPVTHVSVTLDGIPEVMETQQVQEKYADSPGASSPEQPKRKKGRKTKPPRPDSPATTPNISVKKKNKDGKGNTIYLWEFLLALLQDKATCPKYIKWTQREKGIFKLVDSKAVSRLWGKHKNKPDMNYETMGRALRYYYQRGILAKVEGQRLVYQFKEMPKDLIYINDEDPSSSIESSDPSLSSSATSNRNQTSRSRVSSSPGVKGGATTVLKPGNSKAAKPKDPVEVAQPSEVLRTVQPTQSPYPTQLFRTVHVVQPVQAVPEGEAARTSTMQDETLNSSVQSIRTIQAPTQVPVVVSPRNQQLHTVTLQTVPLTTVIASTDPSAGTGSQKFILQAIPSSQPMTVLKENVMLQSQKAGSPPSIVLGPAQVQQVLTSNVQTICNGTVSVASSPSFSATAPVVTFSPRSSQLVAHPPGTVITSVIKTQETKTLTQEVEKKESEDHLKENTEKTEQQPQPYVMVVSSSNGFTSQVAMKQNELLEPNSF
Chain of HSF1 (Q00613 whole entry): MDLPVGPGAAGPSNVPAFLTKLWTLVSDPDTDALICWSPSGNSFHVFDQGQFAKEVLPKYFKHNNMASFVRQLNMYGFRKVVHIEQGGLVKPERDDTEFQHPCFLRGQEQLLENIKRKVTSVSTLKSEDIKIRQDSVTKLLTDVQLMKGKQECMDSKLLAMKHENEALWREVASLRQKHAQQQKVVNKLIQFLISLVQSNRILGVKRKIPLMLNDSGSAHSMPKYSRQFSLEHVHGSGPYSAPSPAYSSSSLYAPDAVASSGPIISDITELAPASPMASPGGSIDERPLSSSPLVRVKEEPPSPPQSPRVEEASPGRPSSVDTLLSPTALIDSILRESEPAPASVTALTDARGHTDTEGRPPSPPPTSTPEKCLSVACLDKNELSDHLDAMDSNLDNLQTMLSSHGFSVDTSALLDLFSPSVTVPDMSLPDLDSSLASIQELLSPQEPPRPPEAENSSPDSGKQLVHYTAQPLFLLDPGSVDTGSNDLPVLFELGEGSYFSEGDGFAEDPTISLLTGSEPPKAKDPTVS
Chain of ETV1 (P50549 whole entry): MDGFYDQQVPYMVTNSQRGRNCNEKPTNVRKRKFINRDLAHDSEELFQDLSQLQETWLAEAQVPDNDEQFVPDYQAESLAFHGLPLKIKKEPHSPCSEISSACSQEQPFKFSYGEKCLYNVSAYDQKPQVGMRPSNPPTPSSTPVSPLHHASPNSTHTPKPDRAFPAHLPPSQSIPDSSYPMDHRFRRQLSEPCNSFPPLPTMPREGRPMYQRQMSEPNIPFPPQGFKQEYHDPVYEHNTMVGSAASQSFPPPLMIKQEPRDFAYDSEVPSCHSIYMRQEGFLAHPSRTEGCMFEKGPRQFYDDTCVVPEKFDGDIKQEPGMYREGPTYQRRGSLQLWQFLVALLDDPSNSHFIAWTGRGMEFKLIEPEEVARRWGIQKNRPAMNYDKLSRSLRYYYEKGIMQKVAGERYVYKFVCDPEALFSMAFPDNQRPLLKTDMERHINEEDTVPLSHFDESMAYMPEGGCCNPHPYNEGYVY
Chain of ETV5 (P41161 whole entry): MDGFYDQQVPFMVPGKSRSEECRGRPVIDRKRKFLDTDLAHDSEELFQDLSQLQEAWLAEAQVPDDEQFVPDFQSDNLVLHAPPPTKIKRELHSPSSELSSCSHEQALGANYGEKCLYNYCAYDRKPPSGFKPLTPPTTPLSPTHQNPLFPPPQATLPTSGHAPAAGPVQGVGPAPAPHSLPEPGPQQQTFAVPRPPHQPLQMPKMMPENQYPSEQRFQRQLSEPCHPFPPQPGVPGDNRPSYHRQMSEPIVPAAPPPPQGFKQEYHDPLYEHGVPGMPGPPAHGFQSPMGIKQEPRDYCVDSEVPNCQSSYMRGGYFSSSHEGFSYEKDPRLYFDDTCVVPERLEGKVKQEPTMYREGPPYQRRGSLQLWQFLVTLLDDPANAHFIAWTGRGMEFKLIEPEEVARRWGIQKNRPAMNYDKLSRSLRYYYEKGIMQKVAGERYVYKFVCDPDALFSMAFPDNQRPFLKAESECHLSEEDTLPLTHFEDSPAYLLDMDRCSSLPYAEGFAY
Chain of ELF4 (Q99607 whole entry): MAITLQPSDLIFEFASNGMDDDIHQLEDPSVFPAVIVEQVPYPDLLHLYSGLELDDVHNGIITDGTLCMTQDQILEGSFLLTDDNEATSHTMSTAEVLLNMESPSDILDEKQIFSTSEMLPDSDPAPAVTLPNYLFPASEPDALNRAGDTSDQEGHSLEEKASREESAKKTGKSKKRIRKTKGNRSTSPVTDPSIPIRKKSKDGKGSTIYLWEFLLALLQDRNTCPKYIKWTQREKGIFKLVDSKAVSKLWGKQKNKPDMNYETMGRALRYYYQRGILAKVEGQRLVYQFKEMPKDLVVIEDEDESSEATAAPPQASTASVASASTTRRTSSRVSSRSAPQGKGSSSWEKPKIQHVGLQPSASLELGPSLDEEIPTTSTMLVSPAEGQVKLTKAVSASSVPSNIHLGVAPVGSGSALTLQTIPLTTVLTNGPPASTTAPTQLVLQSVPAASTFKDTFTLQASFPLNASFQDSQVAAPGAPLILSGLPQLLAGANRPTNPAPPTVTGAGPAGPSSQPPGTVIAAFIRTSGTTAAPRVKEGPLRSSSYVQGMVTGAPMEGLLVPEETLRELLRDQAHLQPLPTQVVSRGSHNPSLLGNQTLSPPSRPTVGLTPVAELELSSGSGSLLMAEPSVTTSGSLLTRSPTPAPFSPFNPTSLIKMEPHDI
Chain of CRX (O43186 whole entry): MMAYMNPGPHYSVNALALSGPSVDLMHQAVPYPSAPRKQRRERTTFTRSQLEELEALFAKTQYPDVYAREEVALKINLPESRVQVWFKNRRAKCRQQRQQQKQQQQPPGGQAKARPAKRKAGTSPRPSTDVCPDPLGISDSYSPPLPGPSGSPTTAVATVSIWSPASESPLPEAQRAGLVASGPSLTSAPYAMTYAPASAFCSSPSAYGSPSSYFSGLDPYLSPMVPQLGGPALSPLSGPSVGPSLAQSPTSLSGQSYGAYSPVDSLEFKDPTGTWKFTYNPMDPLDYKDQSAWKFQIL

With TCTGGG the binding signal (FLI1) was 1.1 fold enrichment (6-mer frequency, TF over GST control), the binding signal (ELK1) was 1.06 fold enrichment (6-mer frequency, TF over GST control) and the binding signal (GABPA) was 1.06 fold enrichment (6-mer frequency, TF over GST control). For the same sequence, the binding signal (ERG) was 1.04 fold enrichment (6-mer frequency, TF over GST control), the binding signal (ELF1) was 1.18 fold enrichment (6-mer frequency, TF over GST control) and the binding signal (EHF) was 1.09 fold enrichment (6-mer frequency, TF over GST control). The binding signal (SPI1) was 1.12 fold enrichment (6-mer frequency, TF over GST control), the binding signal (SPIB) was 1.02 fold enrichment (6-mer frequency, TF over GST control) and the binding signal (ELK3) was 1.28 fold enrichment (6-mer frequency, TF over GST control). The binding signal (FEV) was 1.13 fold enrichment (6-mer frequency, TF over GST control), the binding signal (ETV5) was 1.13 fold enrichment (6-mer frequency, TF over GST control) and the binding signal (HSF1) was 1.4 fold enrichment (6-mer frequency, TF over GST control). The binding signal (SPIC) was 1.11 fold enrichment (6-mer frequency, TF over GST control), the binding signal (ELF4) was 1.08 fold enrichment (6-mer frequency, TF over GST control) and the binding signal (ELK4) was 1.22 fold enrichment (6-mer frequency, TF over GST control). For the same sequence, the binding signal (ETV2) was 1.19 fold enrichment (6-mer frequency, TF over GST control), the binding signal (ELF3) was 1.12 fold enrichment (6-mer frequency, TF over GST control) and the binding signal (CRX) was 1.1 fold enrichment (6-mer frequency, TF over GST control). For the same sequence, the binding signal (ETV1) was 1.04 fold enrichment (6-mer frequency, TF over GST control).
